Compound activity (PubChem BioAssay)
Most compounds without a hit are left out; they make up all but 18% or so of the library.
VDR inh = vitamin D3 receptor (human) inhibition. Potency, µM, for inactives: max response, negative = inhibition, usual class: inhibitors. actives 0.93% (n = 400,000). AID 504847. VDR-SRC2-3 peptide fluorescence polarization, 2 h
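Reagent solutions, kept cold and dark, are dispensed first; compounds are then pinned in at 23 nl, plates briefly spun, and incubated 2 h at ambient temperature. Inhibition of VDR–SRC2-3 peptide binding is read by fluorescence polarization.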
KAT2A inh = inhibitors of human GCN5L2 histone acetyltransferase; Q92830; GCN5L2 HAT assay, ThioGlo1 CoA-SH fluorescence; Potency, µM (top dose mostly 58.9 µM), inactives show at the top dose activity change, negative = inhibition, usual class: inhibitors; actives 0.21% (n = 390,000)
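qHTS, 1536-well. 20nM enzyme, pH 7.5 HEPES/EDTA/Tween-20 buffer; 15 min compound preinc., RT. Start: 75uM H3(1-25), 70uM AcCoA, 50uM ThioGlo1. Read Ex340/Em540 at t=0 (autofluorescence flag) and t=20 min.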
TDP1 block = blocks human tyrosyl-DNA phosphodiesterase 1; Potency, µM (doses to about 130 µM), for the others: at the highest dose activity change, negative = inhibition, most hits filed as inhibitors; actives 0.28% (n = 350,000); recombinant TDP1, AlphaScreen DNA substrate cleavage; Q9NUW8; also: nearly all actives have a fitted effect of over 40% in size
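Here, a 5' biotin and 3' phosphotyrosine-FITC DNA oligonucleotide reports Tdp1 activity: intact substrate bridges AlphaScreen beads, while cleavage leaves a 3' phosphate and drops signal. All incubations at room temperature.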
PLK1 PBD block = PLK1 (human) polo-box domain binding inhibition | Potency, µM, for inactives: max response, negative = inhibition, most hits filed as inhibitors | Plk1 PBD binding of FITC phosphopeptide, fluorescence polarization | actives 2.8% (n = 360,000); also: series mostly up to about 57 µM; nearly all actives have a fitted effect of over 65% in size
Target sequence (P53350 whole entry, looked up, the tested form may be a part): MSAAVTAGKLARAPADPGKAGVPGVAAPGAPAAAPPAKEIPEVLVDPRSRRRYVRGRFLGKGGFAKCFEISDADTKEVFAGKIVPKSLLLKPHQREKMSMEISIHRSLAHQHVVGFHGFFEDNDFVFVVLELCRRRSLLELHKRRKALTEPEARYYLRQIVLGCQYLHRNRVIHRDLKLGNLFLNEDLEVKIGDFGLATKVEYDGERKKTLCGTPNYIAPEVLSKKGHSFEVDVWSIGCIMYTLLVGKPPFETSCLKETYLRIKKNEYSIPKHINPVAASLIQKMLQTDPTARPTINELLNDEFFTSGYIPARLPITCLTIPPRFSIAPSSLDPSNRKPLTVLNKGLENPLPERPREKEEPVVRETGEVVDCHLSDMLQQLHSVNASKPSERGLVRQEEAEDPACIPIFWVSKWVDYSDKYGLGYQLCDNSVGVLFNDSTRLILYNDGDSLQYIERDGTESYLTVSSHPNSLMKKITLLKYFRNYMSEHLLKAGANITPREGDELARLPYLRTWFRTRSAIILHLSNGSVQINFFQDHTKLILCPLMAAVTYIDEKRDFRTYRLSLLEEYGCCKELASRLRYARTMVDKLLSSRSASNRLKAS
DT40 TDP1 no CPT = qHTS for Inhibitors of human tyrosyl-DNA phosphodiesterase 1 (TDP1): qHTS in cells in absence of CPT; DT40 Tdp1-/- hTDP1 cells, no CPT, ATP luminescence, 48 h; Potency, µM (highest dose often 46.2 µM), for inactives: at the highest dose activity change, negative = growth inhibition, hits mostly inhibitors; actives 15% (n = 420,000); also: nearly all actives have a fitted effect of over 55% in size
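No-CPT arm: Tdp1-/-;hTDP1 DT40 cells (400/well) plus compounds, incubated ≥48 hr at 37 °C. Readout CellTiter-Glo luminescence.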
DT40 TDP1 CPT = growth inhibition of DT40 Tdp1-/-;hTDP1 cells with camptothecin (screen for TDP1 inhibitors). chicken DT40 Tdp1-/-;hTDP1 cells + 20 nM CPT, ATP luminescence, 48 h. Potency, µM (titrated, usually from 46.2 µM), for the others: at the highest dose activity change, negative = growth inhibition, actives largely listed as inhibitors. actives 12% (n = 420,000); also: nearly all actives have a fitted effect of over 55% in size
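Chicken DT40 Tdp1-/- cells complemented with human TDP1, 400 cells/well, exposed to compounds plus 20 nM camptothecin for at least 48 h at 37 C; viability read as ATP content by CellTiter-Glo luminescence.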
* hit, by the source's call; ! = not active in a repeat. Calls follow the shape of the dose curve; as a rule, active = well fitted curve in the direction sought with a large enough effect; inconclusive = small, poorly fitted or top-dose-only effect, or another doubt; inactive = no such curve, though single readings can be large; an effect the other way counts as inactive or inconclusive. % is scaled to controls: 0 for no effect and ±100 for the full control effect; potency is read from the fitted curve at half-maximal effect.

For CCC1CN(C(=O)N2CCC(C(=O)Nc3ccccc3F)CC2)c2ccccc2O1 (stereo not given) the results were VDR inh 7.7%, KAT2A inh -5.3%, TDP1 block 2.8%, PLK1 PBD block -20.5%, DT40 TDP1 no CPT 23.1µM*! and DT40 TDP1 CPT inconclusive.
For COc1cc2c(cc1NC(=O)CN(C)Cc1nc3ccccc3c(=O)[nH]1)oc1ccccc12 the results were VDR inh -7.9%, KAT2A inh -8.3%, TDP1 block 6.2%, PLK1 PBD block -7.3%, DT40 TDP1 no CPT 23.1µM* and DT40 TDP1 CPT 18.4µM*.
CC(=O)c1ccc(S(=O)(=O)Nc2ccc(-c3ccc(N4CCCCC4)nn3)cc2)cc1 was read as VDR inh 11.2%, KAT2A inh -4.5%, TDP1 block 1.8%, DT40 TDP1 no CPT -29.4% and DT40 TDP1 CPT -29.4%.
For CCc1ccc(NC(=O)CSc2nc3ccccc3nc2N2CCCC2)cc1 the results were VDR inh -4.2%, KAT2A inh -14.4%, PLK1 PBD block -5.1%, DT40 TDP1 no CPT 4.61µM* and DT40 TDP1 CPT 10.3µM*.
`CCCn1c(SC(C)C(=O)NC2CCCC2)n[nH]c1=O` (stereo not given) gave VDR inh -5.5%, KAT2A inh -6.2%, TDP1 block -0.7%, PLK1 PBD block -7.0%, DT40 TDP1 no CPT 2.6% and DT40 TDP1 CPT 11.4%.
For COc1cc(S(=O)(=O)NCc2ccccn2)ccc1Cl the results were VDR inh inconclusive, KAT2A inh -2.6%, PLK1 PBD block 23.8µM*, DT40 TDP1 no CPT inconclusive and DT40 TDP1 CPT inconclusive.
`CCOC(=O)c1ccc(-c2ccc(/C=N/NC(=O)c3cncc(Br)c3)o2)cc1` gave VDR inh -23.7%, KAT2A inh 0.5%, PLK1 PBD block -11.4%, DT40 TDP1 no CPT 23.1µM* and DT40 TDP1 CPT inconclusive.
`CCc1cc(C(=O)Nc2sc(C)c(CC)c2C#N)no1` gave VDR inh 79.4µM*, KAT2A inh -15.0%, TDP1 block -8.2%, DT40 TDP1 no CPT -22.1% and DT40 TDP1 CPT -15.3%.
`O=C1NCCCC1C(=O)N/N=C/c1cccc(Cl)c1` (stereo not given) gave VDR inh 11.2%, KAT2A inh -5.3%, TDP1 block 0.0%, PLK1 PBD block -5.2%, DT40 TDP1 no CPT -11.0% and DT40 TDP1 CPT 31.0%.
`O=C(c1ccc(=O)[nH]n1)N1CCc2ccccc2C1` gave VDR inh -9.7%, KAT2A inh 2.6%, TDP1 block 5.5%, PLK1 PBD block 3.6%, DT40 TDP1 no CPT 0.5% and DT40 TDP1 CPT -3.2%.
Screening CCS(=O)(=O)c1ncc(Cl)c(C(=O)Nc2c(C(=O)c3ccc(C)cc3)oc3ccccc23)n1 returned VDR inh 1.1%, KAT2A inh -3.4%, TDP1 block -1.2%, DT40 TDP1 no CPT 1.64µM* and DT40 TDP1 CPT 1.64µM*.
O=C(Nc1ccccc1)C1=C[C@@H](C2CCCCC2)C[C@@H](OCc2ccc(CO)cc2)O1 was read as VDR inh inconclusive, KAT2A inh -12.0%, TDP1 block 3.8%, PLK1 PBD block -4.9%, DT40 TDP1 no CPT 23.1µM* and DT40 TDP1 CPT 18.4µM*.
`CC(O)[C@@H]1NC(=O)[C@H](CCCN)NC(=O)[C@@H](Cc2c[nH]c3ccccc23)NC(=O)[C@H](Cc2ccc(O)cc2)NC(=O)[C@@H](NC(=O)[C@H](N)Cc2ccccc2)CSSC(C)(C)C(C(=O)N[C@H](C(N)=O)[C@@H](C)O)NC1=O` (stereo not given in full) gave VDR inh 2.5%, KAT2A inh 14.5% and TDP1 block 8.9%.
`CCOc1ccc(NC(=O)Nc2cc3c(cc2N2CCCCC2)n(C)c(=O)n3C)cc1` gave VDR inh -4.2%, KAT2A inh -3.6%, TDP1 block 2.5%, DT40 TDP1 no CPT 13µM* and DT40 TDP1 CPT 11.6µM*.
COc1cc([N+](=O)[O-])cc(/C=N/NC(=O)C(C)Nc2ccccc2C)c1O (stereo not given) was read as VDR inh 3.1%, KAT2A inh -7.7%, TDP1 block 10.8%, PLK1 PBD block 0.5%, DT40 TDP1 no CPT 18.4µM* and DT40 TDP1 CPT 14.6µM*.
Screening CCCCNc1c(-c2cccc(SC3CCCCC3)c2)nc2ccc(Cl)cn12 returned VDR inh 2.5%, KAT2A inh -9.9%, PLK1 PBD block -4.7%, DT40 TDP1 no CPT inconclusive and DT40 TDP1 CPT inconclusive.
Screening COc1ccc(S(=O)(=O)NCc2ccccn2)cc1NC(=O)c1ccc(C)cc1 returned VDR inh 18.5%, KAT2A inh -0.9%, TDP1 block -0.5%, PLK1 PBD block 5.9%, DT40 TDP1 no CPT 5.17µM* and DT40 TDP1 CPT 7.31µM*.
For COc1ccc(OC)c(C(=O)N2CCC(n3nccc3NC(=O)CC(C)C)CC2)c1 the results were VDR inh -2.4%, KAT2A inh -1.2%, TDP1 block 1.0%, PLK1 PBD block 7.0%, DT40 TDP1 no CPT 1.3% and DT40 TDP1 CPT -0.7%.
Screening CC(C)(C)[C@H]1CCC(=O)N([C@H](CSc2ccc(Br)cc2)Cc2ccccc2)CC1 returned VDR inh -7.8%, KAT2A inh 2.7%, TDP1 block 0.0%, PLK1 PBD block -12.9%, DT40 TDP1 no CPT 14.1µM* and DT40 TDP1 CPT 18.4µM*.
Cc1ccc(C(=O)N2CCN(c3ccc(F)cc3)CC2)cc1NC(=O)c1nsc2ccccc12 was read as VDR inh 11.2%, KAT2A inh 1.6%, TDP1 block 5.4%, DT40 TDP1 no CPT 20.6µM* and DT40 TDP1 CPT 16.4µM*.
CCOc1ccc(C(=O)Nc2ccccc2CC)cc1[N+](=O)[O-] was read as VDR inh -13.6%, KAT2A inh -7.4%, TDP1 block 0.0%, PLK1 PBD block 3.2%, DT40 TDP1 no CPT -21.2% and DT40 TDP1 CPT -2.5%.
Screening Cc1ccc(N(C)S(=O)(=O)c2cccc(C(=O)Oc3ccc4c(C)cc(=O)oc4c3)c2)cc1 returned VDR inh -2.0%, KAT2A inh -10.5%, TDP1 block 0.0%, PLK1 PBD block -8.5%, DT40 TDP1 no CPT -24.7% and DT40 TDP1 CPT inconclusive.
Screening NC(=O)N/N=C/c1cn(-c2ccccc2)nc1-c1cccs1 returned VDR inh 2.4%, KAT2A inh 2.1%, TDP1 block 4.2%, PLK1 PBD block 1.9%, DT40 TDP1 no CPT inconclusive and DT40 TDP1 CPT 16.4µM*.
